In all, about 5,500 compounds went through this assay and about 2,000 (36%) were called active. Inconclusive results (about 18%) are left out. Rule as the data show it: active = normalized growth mostly below about 0.91 (no sharp cut-off); inconclusive = no clear call, values can overlap the other calls; inactive = mostly above about 0.92. The list shows a part of the results.
Test: chemical genetic growth profiling, strain panel (AID 1159580);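 also: tested at 20 µM; growth read once vehicle control cultures reached saturation at 30 °C; 1 = growth at the plate median or of vehicle wells; lower values mean less growth of the strain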
Details: growth OD

Measured: normalized growth

Oc1c(Br)cc(Br)c2cccnc12
active: S. cerevisiae deletion strains, locus YJR075W, strain HOC1, stronger effect = lower value 0.0682 | S. cerevisiae deletion strains, locus YKL009W, strain mrt4, stronger effect = lower value 0.0898 | S. cerevisiae deletion strains, locus YKL068W, stronger effect = lower value 0.0659 | S. cerevisiae deletion strains, locus YKL085W, strain MDH1 (second series), stronger effect = lower value 0.0622 | S. cerevisiae deletion strains, locus YKL085W, strain MDH1, stronger effect = lower value 0.0622 | S. cerevisiae deletion strains, locus YKL160W, strain elf1, stronger effect = lower value 0.0686 | S. cerevisiae deletion strains, locus YKL190W, strain CNB1, stronger effect = lower value 0.049 | S. cerevisiae deletion strains, locus YKR001C, strain vps1, stronger effect = lower value 0.0714 | S. cerevisiae deletion strains, locus YKR026C, strain gcn3, stronger effect = lower value 0.0599 | S. cerevisiae deletion strains, locus YKR091W, strain srl3, stronger effect = lower value 0.0574 | S. cerevisiae deletion strains, locus YLL001W, strain dnm1, stronger effect = lower value 0.0635 | S. cerevisiae deletion strains, locus YLL026W, stronger effect = lower value 0.065 | S. cerevisiae deletion strains, locus YLL041C, strain sdh2, stronger effect = lower value 0.0602 | S. cerevisiae deletion strains, locus YLR027C, strain aat2, stronger effect = lower value 0.0544 | S. cerevisiae deletion strains, locus YLR039C, strain RIC1, stronger effect = lower value 0.0808 | S. cerevisiae deletion strains, locus YLR058C, strain SHM2, stronger effect = lower value 0.0497 | S. cerevisiae deletion strains, locus YLR102C, strain apc9, stronger effect = lower value 0.0675 | S. cerevisiae deletion strains, locus YLR113W, strain HOG1, stronger effect = lower value 0.164 | S. cerevisiae deletion strains, locus YLR221C, strain rsa3, stronger effect = lower value 0.061 | S. cerevisiae deletion strains, locus YLR258W, strain gsy2, stronger effect = lower value 0.0604 | S. cerevisiae deletion strains, locus YLR262C, strain YPT6 (second series), stronger effect = lower value 0.0797 | S. cerevisiae deletion strains, locus YLR262C, strain YPT6, stronger effect = lower value 0.106 | S. cerevisiae deletion strains, locus YLR268W, strain sec22, stronger effect = lower value 0.0737 | S. cerevisiae deletion strains, locus YLR320W, strain mms22, stronger effect = lower value 0.0804 | S. cerevisiae deletion strains, locus YLR330W, strain CHS5, stronger effect = lower value 0.0542 | S. cerevisiae deletion strains, locus YLR342W, strain FKS1 (second series), stronger effect = lower value 0.0742 | S. cerevisiae deletion strains, locus YLR342W, strain FKS1, stronger effect = lower value 0.0656 | S. cerevisiae deletion strains, locus YLR357W, strain rsc2, stronger effect = lower value 0.121 | S. cerevisiae deletion strains, locus YLR370C, strain arc18, stronger effect = lower value 0.0663 | S. cerevisiae deletion strains, locus YLR371W, strain rom2, stronger effect = lower value 0.0714 | S. cerevisiae deletion strains, locus YLR384C, strain iki3, stronger effect = lower value 0.0612 | S. cerevisiae deletion strains, locus YLR418C, strain cdc73, stronger effect = lower value 0.11 | S. cerevisiae deletion strains, locus YML016C, strain PPZ1, stronger effect = lower value 0.0489 | S. cerevisiae deletion strains, locus YML032C, strain rad52, stronger effect = lower value 0.0748 | S. cerevisiae deletion strains, locus YML120C, strain ndi1, stronger effect = lower value 0.0584 | S. cerevisiae deletion strains, locus YML124C, strain tub3, stronger effect = lower value 0.067 | S. cerevisiae deletion strains, locus YMR058W, strain fet3, stronger effect = lower value 0.0605 | S. cerevisiae deletion strains, locus YMR078C, strain ctf18, stronger effect = lower value 0.0799 | S. cerevisiae deletion strains, locus YMR125W, strain sto1, stronger effect = lower value 0.0777 | S. cerevisiae deletion strains, locus YMR129W, stronger effect = lower value 0.0576 | S. cerevisiae deletion strains, locus YMR205C, strain PFK2, stronger effect = lower value 0.0851 | S. cerevisiae deletion strains, locus YMR223W, strain ubp8, stronger effect = lower value 0.0723 | S. cerevisiae deletion strains, locus YMR231W, strain pep5, stronger effect = lower value 0.0707 | S. cerevisiae deletion strains, locus YMR263W, strain SAP30, stronger effect = lower value 0.0608 | S. cerevisiae deletion strains, locus YMR307W, strain GAS1, stronger effect = lower value 0.111 | S. cerevisiae deletion strains, locus YNL067W, strain RPL9B, stronger effect = lower value 0.0529 | S. cerevisiae deletion strains, locus YNL071W, strain lat1, stronger effect = lower value 0.061 | S. cerevisiae deletion strains, locus YNL128W, strain TEP1, stronger effect = lower value 0.0661 | S. cerevisiae deletion strains, locus YNL153C, strain GIM3, stronger effect = lower value 0.0523 | S. cerevisiae deletion strains, locus YNL183C, strain NPR1, stronger effect = lower value -0.0047 | S. cerevisiae deletion strains, locus YNL209W, strain ssb2, stronger effect = lower value 0.0598 | S. cerevisiae deletion strains, locus YNL233W, strain BNI4, stronger effect = lower value 0.0553 | S. cerevisiae deletion strains, locus YNL248C, strain rpa49, stronger effect = lower value 0.0858 | S. cerevisiae deletion strains, locus YNL250W, strain rad50, stronger effect = lower value 0.0799 | S. cerevisiae deletion strains, locus YNL271C, strain bni1, stronger effect = lower value 0.075 | S. cerevisiae deletion strains, locus YNL298W, strain CLA4, stronger effect = lower value 0.0729 | S. cerevisiae deletion strains, locus YNL307C, strain MCK1, stronger effect = lower value 0.078 | S. cerevisiae deletion strains, locus YNL322C, strain KRE1 (second series), stronger effect = lower value 0.0637 | S. cerevisiae deletion strains, locus YNL322C, strain KRE1, stronger effect = lower value 0.0493 | S. cerevisiae deletion strains, locus YNR049C, strain mso1, stronger effect = lower value 0.0578 | S. cerevisiae deletion strains, locus YNR052C, strain pop2, stronger effect = lower value 0.0694 | S. cerevisiae deletion strains, locus YOL006C, strain TOP1, stronger effect = lower value 0.108 | S. cerevisiae deletion strains, locus YOL012C, strain htz1 0.189 | S. cerevisiae deletion strains, locus YOL147C, strain pex11, stronger effect = lower value 0.0679 | S. cerevisiae deletion strains, locus YOR001W, strain rrp6, stronger effect = lower value 0.0757 | S. cerevisiae deletion strains, locus YOR061W, strain CKA2, stronger effect = lower value 0.048 | S. cerevisiae deletion strains, locus YOR069W, strain VPS5, stronger effect = lower value 0.0497 | S. cerevisiae deletion strains, locus YOR070C, strain gyp1, stronger effect = lower value 0.59 | S. cerevisiae deletion strains, locus YOR080W, strain dia2, stronger effect = lower value 0.0706 | S. cerevisiae deletion strains, locus YOR083W, strain WHI5, stronger effect = lower value 0.0621 | S. cerevisiae deletion strains, locus YOR106W, strain vam3, stronger effect = lower value 0.0686 | S. cerevisiae deletion strains, locus YOR136W, strain idh2, stronger effect = lower value 0.0816 | S. cerevisiae deletion strains, locus YOR144C, strain elg1, stronger effect = lower value 0.0654 | S. cerevisiae deletion strains, locus YOR184W, strain ser1, stronger effect = lower value 0.0794 | S. cerevisiae deletion strains, locus YOR231W, strain MKK1, stronger effect = lower value 0.109 | S. cerevisiae deletion strains, locus YOR265W, strain rbl2, stronger effect = lower value 0.0573 | S. cerevisiae deletion strains, locus YOR270C, strain vph1, stronger effect = lower value 0.102 | S. cerevisiae deletion strains, locus YOR290C, strain snf2, stronger effect = lower value 0.0632 | S. cerevisiae deletion strains, locus YOR316C, strain cot1, stronger effect = lower value 0.0675 | S. cerevisiae deletion strains, locus YPL051W, strain arl3, stronger effect = lower value 0.0637 | S. cerevisiae deletion strains, locus YPL055C, strain LGE1, stronger effect = lower value 0.0663 | S. cerevisiae deletion strains, locus YPL078C, strain atp4, stronger effect = lower value 0.0651 | S. cerevisiae deletion strains, locus YPL106C, strain sse1, stronger effect = lower value 0.115 | S. cerevisiae deletion strains, locus YPL240C, strain hsp82, stronger effect = lower value 0.0569 | S. cerevisiae deletion strains, locus YPL241C, strain CIN2, stronger effect = lower value 0.0508 | S. cerevisiae deletion strains, locus YPL256C, strain CLN2, stronger effect = lower value 0.126 | S. cerevisiae deletion strains, locus YPR119W, strain clb2, stronger effect = lower value 0.0704 | S. cerevisiae deletion strains, locus YPR141C, strain kar3, stronger effect = lower value 0.0795 | S. cerevisiae deletion strains, locus YPR163C, strain tif3, stronger effect = lower value 0.0768 | S. cerevisiae deletion strains, locus YPR167C, strain met16, stronger effect = lower value 0.0675 | S. cerevisiae deletion strains, strain wtn01, stronger effect = lower value 0.076 | S. cerevisiae strains, strain wild type, stronger effect = lower value 0.0486
